Numbering of substitutions follows the chain as printed; changes in the protein carry UniProt numbers. The full ranking holds about 16,000 sequences; the median of “ka relative to ugcaugu” is about 0.0091, and the highest 2% start at about 0.032. This excerpt belongs to a sample that is enriched for the highest values.
B1: UCAAGAG (DNA:RNA)
RNA: GGGAGACCGGAAUUCAGAUUGUCCUCAAGAGUUAAAUCCCGUCGUAGCCACCA
DNA 1: CAATCTGAATTCCGGTCTCCC
DNA 2: TGGTGGCTACGACGGGATT
B2: GUUUUAG (DNA:RNA)
RNA: B1 RNA with U25G, C26U, A27U, A28U, G29U
DNA 1: CAATCTGAATTCCGGTCTCCC
DNA 2: TGGTGGCTACGACGGGATT
B3: GCGGAGC (DNA:RNA)
RNA: B1 RNA with U25G, A27G, A28G, G29A, A30G, G31C
DNA 1: CAATCTGAATTCCGGTCTCCC
DNA 2: TGGTGGCTACGACGGGATT
B4: CCUUACC (DNA:RNA)
RNA: B1 RNA with U25C, A27U, A28U, G29A, A30C, G31C
DNA 1: CAATCTGAATTCCGGTCTCCC
DNA 2: TGGTGGCTACGACGGGATT
B5: CCGUAGA (DNA:RNA)
RNA: B1 RNA with U25C, A27G, A28U, G29A, A30G, G31A
DNA 1: CAATCTGAATTCCGGTCTCCC
DNA 2: TGGTGGCTACGACGGGATT
B6: UUGCCUG (DNA:RNA)
RNA: B1 RNA with C26U, A27G, A28C, G29C, A30U
DNA 1: CAATCTGAATTCCGGTCTCCC
DNA 2: TGGTGGCTACGACGGGATT
B7: UGUGCCG (DNA:RNA)
RNA: B1 RNA with C26G, A27U, A28G, G29C, A30C
DNA 1: CAATCTGAATTCCGGTCTCCC
DNA 2: TGGTGGCTACGACGGGATT
B8: UGGUUCC (DNA:RNA)
RNA: B1 RNA with C26G, A27G, A28U, G29U, A30C, G31C
DNA 1: CAATCTGAATTCCGGTCTCCC
DNA 2: TGGTGGCTACGACGGGATT
B9: UGUUGCC (DNA:RNA)
RNA: B1 RNA with C26G, A27U, A28U, A30C, G31C
DNA 1: CAATCTGAATTCCGGTCTCCC
DNA 2: TGGTGGCTACGACGGGATT
B10: GUCCUGG (DNA:RNA)
RNA: B1 RNA with U25G, C26U, A27C, A28C, G29U, A30G
DNA 1: CAATCTGAATTCCGGTCTCCC
DNA 2: TGGTGGCTACGACGGGATT
B11: UGUCCCG (DNA:RNA)
RNA: B1 RNA with C26G, A27U, A28C, G29C, A30C
DNA 1: CAATCTGAATTCCGGTCTCCC
DNA 2: TGGTGGCTACGACGGGATT
B12: UGCUGGU (DNA:RNA)
RNA: B1 RNA with C26G, A27C, A28U, A30G, G31U
DNA 1: CAATCTGAATTCCGGTCTCCC
DNA 2: TGGTGGCTACGACGGGATT
B13: UGGUGCC (DNA:RNA)
RNA: B1 RNA with C26G, A27G, A28U, A30C, G31C
DNA 1: CAATCTGAATTCCGGTCTCCC
DNA 2: TGGTGGCTACGACGGGATT
B14: UGUAGCC (DNA:RNA)
RNA: B1 RNA with C26G, A27U, A30C, G31C
DNA 1: CAATCTGAATTCCGGTCTCCC
DNA 2: TGGTGGCTACGACGGGATT
B15: UGCCUGG (DNA:RNA)
RNA: B1 RNA with C26G, A27C, A28C, G29U, A30G
DNA 1: CAATCTGAATTCCGGTCTCCC
DNA 2: TGGTGGCTACGACGGGATT
B16: GUGCCUG (DNA:RNA)
RNA: B1 RNA with U25G, C26U, A27G, A28C, G29C, A30U
DNA 1: CAATCTGAATTCCGGTCTCCC
DNA 2: TGGTGGCTACGACGGGATT
B17: UGGUUCG (DNA:RNA)
RNA: B1 RNA with C26G, A27G, A28U, G29U, A30C
DNA 1: CAATCTGAATTCCGGTCTCCC
DNA 2: TGGTGGCTACGACGGGATT
B18: GAGUCGU (DNA:RNA)
RNA: GGGAGACCGGAAUUCAGAUUGUCCGAGUCGUUUAAAUCCCGUCGUAGCCACCA
DNA 1: CAATCTGAATTCCGGTCTCCC
DNA 2: TGGTGGCTACGACGGGATT
B19: AUGCAAU (DNA:RNA)
RNA: B18 RNA with G25A, A26U, U28C, C29A, G30A
DNA 1: CAATCTGAATTCCGGTCTCCC
DNA 2: TGGTGGCTACGACGGGATT
B20: AGAUGAG (DNA:RNA)
RNA: B1 RNA with U25A, C26G, A28U
DNA 1: CAATCTGAATTCCGGTCTCCC
DNA 2: TGGTGGCTACGACGGGATT
B21: ACGGGCC (DNA:RNA)
RNA: B1 RNA with U25A, A27G, A28G, A30C, G31C
DNA 1: CAATCTGAATTCCGGTCTCCC
DNA 2: TGGTGGCTACGACGGGATT
B22: UGCUGCC (DNA:RNA)
RNA: B1 RNA with C26G, A27C, A28U, A30C, G31C
DNA 1: CAATCTGAATTCCGGTCTCCC
DNA 2: TGGTGGCTACGACGGGATT
B23: UGCCUCC (DNA:RNA)
RNA: B1 RNA with C26G, A27C, A28C, G29U, A30C, G31C
DNA 1: CAATCTGAATTCCGGTCTCCC
DNA 2: TGGTGGCTACGACGGGATT
B24: UGCCUUG (DNA:RNA)
RNA: B1 RNA with C26G, A27C, A28C, G29U, A30U
DNA 1: CAATCTGAATTCCGGTCTCCC
DNA 2: TGGTGGCTACGACGGGATT
B25: UAGUAGG (DNA:RNA)
RNA: B18 RNA with G25U, C29A, U31G
DNA 1: CAATCTGAATTCCGGTCTCCC
DNA 2: TGGTGGCTACGACGGGATT
B26: CGGGUGU (DNA:RNA)
RNA: B18 RNA with G25C, A26G, U28G, C29U
DNA 1: CAATCTGAATTCCGGTCTCCC
DNA 2: TGGTGGCTACGACGGGATT
B27: GGUGUGU (DNA:RNA)
RNA: B18 RNA with A26G, G27U, U28G, C29U
DNA 1: CAATCTGAATTCCGGTCTCCC
DNA 2: TGGTGGCTACGACGGGATT
B28: GGGUGUU (DNA:RNA)
RNA: B18 RNA with A26G, C29G, G30U
DNA 1: CAATCTGAATTCCGGTCTCCC
DNA 2: TGGTGGCTACGACGGGATT
B29: GGGGUGU (DNA:RNA)
RNA: B18 RNA with A26G, U28G, C29U
DNA 1: CAATCTGAATTCCGGTCTCCC
DNA 2: TGGTGGCTACGACGGGATT
B30: CCCGGGU (DNA:RNA)
RNA: B18 RNA with G25C, A26C, G27C, U28G, C29G
DNA 1: CAATCTGAATTCCGGTCTCCC
DNA 2: TGGTGGCTACGACGGGATT
B31: CGGUGUU (DNA:RNA)
RNA: B18 RNA with G25C, A26G, C29G, G30U
DNA 1: CAATCTGAATTCCGGTCTCCC
DNA 2: TGGTGGCTACGACGGGATT

What follows are binders tested against T1, RBFOX1 RRM (Homo sapiens, UniProt Q9NWB1 109-208) (assay: EMSA; HiTS-Eq, 1 nM pool, 10 min; buffer printed only for the single-RNA assays: 10 mM Tris pH 7.5, 150 mM NaCl, 3.4 mM EDTA, 0.001% NP-40, 30 C). Conditions: tags: His6 N-terminal (pET28a); label: 5' 32P.
T1 sequence: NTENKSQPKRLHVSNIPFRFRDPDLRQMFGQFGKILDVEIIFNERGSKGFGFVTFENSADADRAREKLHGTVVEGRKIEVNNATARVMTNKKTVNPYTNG
How it was run: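 Purified wild-type or mutant RbFox RRM at increasing concentrations was equilibrated with 1 nM of 5′-radiolabelled RNA carrying 7 randomized nucleotides for 10 min in 50 µL. Unbound RNA was separated by 8% native PAGE and sequenced. Relative association constants came from read-count changes of each RNA species compared with the control reaction, normalised to the cognate motif.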

Binder	binding signal
B1	0.00877 KA relative to UGCAUGU
B2	0.0145 KA relative to UGCAUGU
B3	0.0117 KA relative to UGCAUGU
B4	0.00281 KA relative to UGCAUGU
B5	0.00944 KA relative to UGCAUGU
B6	0.0452 KA relative to UGCAUGU
B7	0.0199 KA relative to UGCAUGU
B8	0.0214 KA relative to UGCAUGU
B9	0.0243 KA relative to UGCAUGU
B10	0.0183 KA relative to UGCAUGU
B11	0.0122 KA relative to UGCAUGU
B12	0.028 KA relative to UGCAUGU
B13	0.0219 KA relative to UGCAUGU
B14	0.0129 KA relative to UGCAUGU
B15	0.0474 KA relative to UGCAUGU
B16	0.0397 KA relative to UGCAUGU

Binder	binding signal
B17	0.0375 KA relative to UGCAUGU
B18	0.0129 KA relative to UGCAUGU
B19	0.00453 KA relative to UGCAUGU
B20	0.0142 KA relative to UGCAUGU
B21	0.0142 KA relative to UGCAUGU
B22	0.0265 KA relative to UGCAUGU
B23	0.00846 KA relative to UGCAUGU
B24	0.0505 KA relative to UGCAUGU
B25	0.00933 KA relative to UGCAUGU
B26	0.0321 KA relative to UGCAUGU
B27	0.0173 KA relative to UGCAUGU
B28	0.0233 KA relative to UGCAUGU
B29	0.038 KA relative to UGCAUGU
B30	0.00573 KA relative to UGCAUGU
B31	0.0192 KA relative to UGCAUGU
